Source: PubChem (NMMLSC)
Sampled rows, rich in hits. Any-hit rate of the full collection: about 1.2%.
RGS7-Gao reg: human RGS7-Galphao interaction regulation; P09471; Multiplexed bead flow cytometry, RGS7-Galphao binding; actives lie on both sides; binding response (% of control), % at 10 µM; 220,000 compounds, 0.35% hits; AID 1439; in the data active means binding response below about 49% or above about 150%; inconclusive means no clear call, values can overlap the other calls; inactive means in between;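 further: fluorescent Galphao held in activated GDP-AlF4 state binding bead-coupled RGS7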
RGS4-Gao reg: modulates binding of RGS4 to human Galphao | Multiplexed bead flow cytometry; actives lie on both sides | 220,000 compounds, 0.33% hits | P09471 | binding response (% of control), % at 10 µM; in the data active means binding response below about 49% or above about 150%; inactive means in between;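 further: fluorescent Galphao activated with aluminum fluoride binding bead-coupled RGS4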
RGS8-Gao reg: modulates binding of RGS8 to human Galphao | multiplexed bead flow cytometry; actives lie on both sides | 220,000 compounds, 0.34% hits | response (percent of control binding), % at 10 µM | P09471; in the data active means response below about 60% or above about 140%; inactive means in between;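 further: Galphao activated as the GDP aluminium fluoride complex binding bead-coupled RGS8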
GSH bead fluor: GSH bead compound fluorescence profile; GSH beads flow cytometry, compound fluorescence 488/530 nm; stronger effect = higher value; fluorescence (KMESF) at 10 µM; 190,000 compounds, 0.25% hits; AID 1776; in the data active means fluorescence above about 89;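 further: glutathione beads carrying GST-tagged Bcl family fusion proteins plus one bare bead set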
RGS16-Gao HTS: RGS16-Galphao interaction regulator (human); O15492+P09471; bead-based flow cytometry RGS16-Galphao binding, fluorescence; actives lie on both sides; binding response (% of control), % at 10 µM; 220,000 compounds, 0.38% hits; AID 1441; call rule not given here;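 further: Galphao activated by GDP with aluminum fluoride before binding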
Target sequence (O15492 whole entry, looked up): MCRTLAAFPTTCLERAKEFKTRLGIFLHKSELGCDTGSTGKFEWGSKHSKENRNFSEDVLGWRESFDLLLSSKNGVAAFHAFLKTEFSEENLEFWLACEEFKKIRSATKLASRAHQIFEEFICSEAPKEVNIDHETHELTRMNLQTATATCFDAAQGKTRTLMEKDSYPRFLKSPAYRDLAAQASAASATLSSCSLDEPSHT
Target sequence (P09471 whole entry, looked up): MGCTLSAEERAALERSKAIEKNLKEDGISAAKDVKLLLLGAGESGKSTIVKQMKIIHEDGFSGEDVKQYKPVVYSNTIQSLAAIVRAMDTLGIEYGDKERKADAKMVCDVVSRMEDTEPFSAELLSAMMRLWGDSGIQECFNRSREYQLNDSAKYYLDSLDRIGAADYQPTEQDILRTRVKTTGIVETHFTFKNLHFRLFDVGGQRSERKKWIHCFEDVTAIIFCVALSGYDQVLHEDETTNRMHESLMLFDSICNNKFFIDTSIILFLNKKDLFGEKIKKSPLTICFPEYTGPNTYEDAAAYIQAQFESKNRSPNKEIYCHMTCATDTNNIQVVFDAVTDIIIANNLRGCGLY
Avidin bead fluor: compound fluoresces at 488/530 nm on avidin beads; fluorescence (KMESF) at 10 µM; compound fluorescence 488/530 nm, flow cytometry; stronger effect = higher value; 220,000 compounds, 0.38% hits; in the data active means fluorescence above about 47
Numbers stand for hits; - = inactive; ? = inconclusive; . = no result given.

SMILES | RGS7-Gao reg | RGS4-Gao reg | RGS8-Gao reg | GSH bead fluor | RGS16-Gao HTS | Avidin bead fluor
Nc1nc(-c2cc3ccccc3o2)cs1 | ? | - | - | . | - | -
CC(C)c1ccc(/C=N/NC(=O)c2c(Cl)cnn2C)cc1 | - | - | - | - | - | -
CC(=O)c1ccc(S(=O)(=O)N2Cc3ccccc3CC2C(=O)O)cc1 (stereo not drawn) | ? | - | - | . | - | -
Cc1ccc2nc3c(cc2c1)c(NC(=O)c1ccccn1)nn3CC(C)C | - | - | - | - | - | 62
Cc1ccc(C2=NN(CC(=O)NCc3cccs3)C(=O)CC2)cc1 | - | - | - | - | - | -
CC(=O)/C(CN1CCCCC1)=N\O | - | - | - | - | - | 85
S=c1[nH]nc(-c2ccccc2Cl)n1CC1CCCO1 (stereo not drawn) | - | - | - | - | - | 52
CCc1sc(C(=O)NCCc2ccc(S(N)(=O)=O)cc2)cc1Br | ? | - | - | - | - | -
Cc1ccc(-n2c(C)nnc2SCC(=O)NNC(=O)c2ccco2)cc1 | - | - | - | - | - | -
O=C(Nc1ccccc1NC(=O)c1ccco1)c1ccco1 | -19 | -45 | 6.2 | - | -27 | -
COc1ccc2cc(S(=O)(=O)N3CCOCC3)ccc2c1 | - | - | - | - | - | -
O=C(NNC1=NCCC1)c1ccc(Br)cc1 | - | - | - | 261 | - | -
Cc1cccc(CN(C)CCc2ccccn2)c1 | - | - | - | - | - | -
COC(=O)c1cc(NC(=O)c2cccc(Cl)c2)c(=O)oc1/C=C/Nc1cc(C)cc(C)c1 | - | - | - | 173 | - | -
Cc1oc2c(O)c(O)ccc2c(=O)c1-c1cnn(-c2ccccc2)c1 | 46 | 43 | - | - | - | -
CS(=O)(=O)c1ccc(C(=O)OCC(=O)NC(=O)C2CCCCC2)cc1[N+](=O)[O-] | ? | - | - | - | - | -
COc1cc(Br)c(C2C(C#N)=C(N)Oc3n[nH]c(-c4cccnc4)c32)cc1OC (stereo not drawn) | - | - | - | - | - | -
Cc1[nH]c2ccccc2c1C(O)CN1CCC2(CC1)OCCO2 (stereo not drawn) | ? | - | - | . | - | -
CSc1ccccc1NC(=O)CN1CCN(Cc2ccccc2)CC1 | - | - | - | - | - | -
CC(C)(CNS(=O)(=O)c1ccc(F)cc1)CNS(=O)(=O)c1ccc(F)cc1 | - | - | - | - | - | 51
CCCc1cc(=O)[nH]c(SCC(=O)Nc2ccc(OC(F)F)cc2)n1 | - | - | - | 260 | - | -
Cc1ccc(C(=O)Nc2ccc(S(=O)(=O)N3CCc4ccccc4C3)cc2)o1 | - | - | - | - | - | 50
Cc1cccc(NC(=S)NC(C)C(c2ccccc2)N2CCN(C)CC2)c1C (stereo not drawn) | - | - | - | - | - | -
O=C(Nc1ccc2oc(=O)ccc2c1)c1ccc(-c2cccc(Cl)c2)o1 | ? | - | - | . | - | -
NS(=O)(=O)c1ccc(CCNC(=O)c2cncc(Br)c2)cc1 | - | - | - | - | - | 50
SMILES | RGS7-Gao reg | RGS4-Gao reg | RGS8-Gao reg | GSH bead fluor | RGS16-Gao HTS | Avidin bead fluor
CCOc1ccc(CN2CCN(C3CCSCC3)CC2CCO)cc1 (stereo not drawn) | - | - | - | - | - | -
CCOC(=O)c1ccccc1NC(=O)Cn1cnc2c1c(=O)n(C)c(=O)n2C | -8.2 | -23.8 | 7.8 | - | -15.2 | -
COc1cc(S(=O)(=O)N(Cc2cccs2)CC2CCCO2)ccc1-n1cnnn1 (stereo not drawn) | - | - | - | - | - | 50
CCOc1cc2oc(=O)c3c(c2cc1Cl)CCC3 | - | - | - | - | - | 74
COc1cccc(NC(=O)CSc2ncnc3c2cnn3Cc2ccccc2)c1 | - | - | - | - | - | -
c1coc(CNC2CCCCCCC2)c1 | - | - | - | - | - | 84
CCN(CC)CCN(C(=O)c1c(F)cccc1F)c1nc2cc(C)cc(C)c2s1 | - | - | - | - | - | -
Cc1ccc(SC(=O)c2c(C)noc2-c2cc(C)on2)cc1 | ? | - | - | . | - | -
C=CCn1c(SCC(=O)c2ccc(O)c(O)c2)nnc1-c1ccccc1OC | - | - | - | 247 | - | -
CC(C)C12CN3CC(C(C)C)(CN(C1)C3c1ccccc1)C2O (stereo not drawn) | - | - | - | 253 | - | -
COc1ccc(-c2noc(CCC(=O)NCCc3cccc(C)c3)n2)cc1 | ? | - | - | - | - | -
Cc1ccc(-n2c3nc(=O)[nH]c(=O)c-3cc3cc([N+](=O)[O-])ccc32)cc1 | - | - | - | - | - | 55
